About 83,000 compounds went through this panel and 20% of them were active in at least one assay; those are over-represented in the sample as a whole.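 Percent growth is the endpoint: 0 to 100 indicates growth inhibition (40 means 60% inhibition), 0 means no net growth, and negative values indicate cell death.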 Values without a mark were called inactive. Active and inactive are the calls of the source. Rule for the calls: active = growth percent below 10; inactive = the rest.
system: HL-60(TB) leukemia; test: NCI-60 one-dose screen, 48 h (100 = growth as untreated, 0 = no growth, -100 = all killed); conditions: 10 µM unless noted

Row | Compound | growth
1 | COc1cc(C(=O)c2cc(C)c3[nH]c4ccc(Cl)cc4c3c2C)cc(OC)c1OC | 0.383% (active)
2 | C=CCOC(=O)C1=C(C)NC(=O)NC1c1c(Cl)n(C)c2ccccc12 (stereo not drawn) | 109%
3 | CCN1CCC2(CC1)NC(=O)c1c(c3ccc(Cl)c(Cl)c3n1C)C2C#N (stereo not drawn) | 30.2%
4 | CN(C)CCCNCc1ccc(-c2ccc(F)c(Cl)c2)o1 | -4.95% (active)
5 | O=C(Nc1cccc(Cn2c(=O)[nH]c3ccc(Oc4ncccn4)cc3c2=O)c1)c1cccc(F)c1 | 89.9%
6 | Cc1cc(C)c(NC(=O)c2sc3nc4c(cc3c2N)CCCC4)c(C)c1 | -6.2% (active)
7 | COc1cc(/C=C/C(=O)c2ccccc2O)ccc1OCCCOc1cc2c(cc1OC)C(=O)N1CCC[C@H]1C=N2 | -27.4% (active)
8 | CN1c2ccccc2C(C)(C)C12C=Cc1cc(O)ccc1O2 (stereo not drawn) | -30.1% (active)
9 | O=[N+]([O-])c1cccc(-c2nc3sccn3c2-c2ccnc(NCCNS(=O)(=O)c3ccc(C(F)(F)F)cc3)n2)c1 | 16%
10 | COc1ccc(-c2nnc(COc3ccc(NC(=O)Nc4cccc(C(F)(F)F)c4)cc3F)o2)cc1 | 4.03% (active)
11 | CCOC(=O)c1ccc(NC(=O)Nc2nncs2)cc1 | 5.62% (active)
12 | O=C(N/N=C(\CS(=O)(=O)c1ccccc1)c1cc2ccccc2oc1=O)c1ccccc1 | 105%
13 | C=C1C(=O)O[C@H]2[C@H]1CC/C(COC(=O)/C=C\C(=O)NCc1ccc(Cn3c(=O)sn(-c4ccc(OC)cc4)c3=O)cc1)=C\CC[C@@]1(C)O[C@@H]21 | -35.8% (active)
